High-throughput results (PubChem BioAssay)
Sampled rows, rich in hits. Any-hit rate of the full collection: about 12%.
G9a inh – G9a (human) methyltransferase inhibition; Q96KQ7; G9a H3K9 monomethylation, AlphaScreen, 2 h; Potency, µM (top dose mostly 102 µM), hits mostly inhibitors; hit rate 8.8% among 350,000; AID 504332; further: nearly all actives have a fitted effect of over 75% in size
Target sequence (Q96KQ7 913-1193 limits assumed): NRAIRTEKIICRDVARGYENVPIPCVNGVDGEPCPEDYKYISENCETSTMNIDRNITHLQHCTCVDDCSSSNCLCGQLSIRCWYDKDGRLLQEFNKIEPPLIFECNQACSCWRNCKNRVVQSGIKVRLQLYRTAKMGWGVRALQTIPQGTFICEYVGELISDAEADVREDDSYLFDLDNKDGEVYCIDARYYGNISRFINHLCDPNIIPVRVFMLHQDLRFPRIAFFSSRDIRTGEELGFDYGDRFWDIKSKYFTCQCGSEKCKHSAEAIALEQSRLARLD
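Readings reflect AlphaScreen signal from monomethyl-H3K9 antibody detection. HMT at 20 nM; substrate b-H3K9 500 nM; cofactor SAM 20 uM; 2 h RT reaction; compounds tested as titrations in qHTS with 15 min preincubation.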
BAZ2B block – blocks human BAZ2B. Q9UIF8. AlphaScreen BAZ2B-H3K14Ac peptide displacement. Potency, µM (top dose mostly 114 µM), actives largely listed as inhibitors. hit rate 4.4% among 360,000. AID 504333; further: nearly all actives have a fitted effect of over 60% in size
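BAZ2B (50 nM) with biotin-H3(5-23)K14Ac peptide (50 nM) in PBS pH 7.4, 0.01% Tween-20, preformed 30 min, then compound 30 min at room temperature; top concentration 110uM. AlphaScreen streptavidin donor/nickel chelate acceptor beads (10 ug/mL final), 20 min dark, signal read.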
Sfp inh – blocks B. subtilis Sfp PPTase activity; Q9F4F7; hit rate 3.5% among 310,000; Biochemical Sfp PPTase activity, qHTS; Potency, µM, hits mostly inhibitors;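 further: the enzyme is Sfp with the accession as filed and its product quenches rhodamine fluorescence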
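With Hepes-Na pH 7.6 buffer containing 10 mM MgCl2, Sfp (15 nM) modified BHQ-2-YbbR (12.5 uM) using rhodamine-CoA (5 uM). Two reads 30 minutes apart at 525/598 nm yielded each well's rate.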
HP1b chromo inh – HP1-beta chromodomain-methylated histone interaction inhibition; AID 540317; AlphaScreen HP1-beta / biotin-H3K9me3 peptide binding; P83916; hit rate 0.56% among 390,000; Potency, µM (series often up to 114 µM), actives largely listed as inhibitors; further: nearly all actives have a fitted effect of over 70% in size
Target sequence (P83916 whole entry, looked up): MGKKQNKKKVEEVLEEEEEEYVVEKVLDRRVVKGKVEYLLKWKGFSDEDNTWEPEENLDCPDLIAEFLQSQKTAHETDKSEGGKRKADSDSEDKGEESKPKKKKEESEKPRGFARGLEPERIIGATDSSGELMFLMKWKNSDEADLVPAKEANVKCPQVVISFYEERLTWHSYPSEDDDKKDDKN
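AlphaScreen: HP1-beta (50 nM) preformed 30 min with biotin-H3(1-18)K9me3 peptide (50 nM) in PBS pH 7.4, 0.01% Tween-20. Compound added for 30 min at RT, then streptavidin donor/nickel chelate acceptor beads (10 ug/mL) for 30 min.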
JMJD2A Tudor – blocks the human JMJD2A Tudor domain | Potency, µM (top dose mostly 114 µM), hits mostly inhibitors | O75164 | AlphaScreen JMJD2A-Tudor / H3K4me3 peptide binding | hit rate 4.4% among 390,000; further: nearly all actives have a fitted effect of over 50% in size
Hits are given with their value; . = inactive; ? = inconclusive; / = not tested or not shown; [ ] = another dose, or the depositor's remark. The call rests on the fitted dose curve; in most records, active means well fitted curve in the direction sought with a large enough effect; inconclusive means small, poorly fitted or top-dose-only effect, or another doubt; inactive means no such curve, though single readings can be large; an effect the other way counts as inactive or inconclusive.

SMILES | G9a inh | BAZ2B block | Sfp inh | HP1b chromo inh | JMJD2A Tudor
CCOc1ccc2oc(=O)cc(CN3CCN(Cc4ccc(F)cc4)CC3)c2c1 | . | . | / | . | .
CN(C(=O)CSc1nc(N)cc(N)n1)C1CCS(=O)(=O)C1 (configuration not stated) | ? | . | . | . | .
O=c1cc(-c2ccc(O)cc2)oc2cccc(O)c12 | / | / | . | / | /
O=C(COC(=O)Cc1cccc(C(F)(F)F)c1)NC1CC1 | . | . | . | . | .
CCCN1C(=O)CC(c2ccco2)Sc2ccccc21 (configuration not stated) | ? | . | 35.5µM | . | ?
CCc1cc(=O)oc2cc(OCC(=O)NCC3CCC(C(=O)O)CC3)ccc12 (configuration not stated) | . | . | . | . | .
CNc1ccccc1 | .[0.501 µM] | . | / | . | .
Cn1ccc(O)c(C#N)c1=O | . | . | . | . | .
NC1=NC(=O)/C(=C\c2ccco2)S1 | .[12.7 µM] | 79.4µM | 35.5µM | 56.2µM | 50.1µM
CC1([N+](=O)[O-])COC(C=Cc2ccccc2)OC1 (configuration not stated) | / | / | / | . | .
CC(C)c1ccc2oc(=O)cc(CN3CCN(c4ccc(F)cc4)CC3)c2c1 | 50.1µM | . | . | . | .
Cc1ccc(Sc2ccc(C(=O)N(C)C)cc2[N+](=O)[O-])cc1 | ? | . | . | . | .
CCc1ccc(N=C2NC(=O)/C(=C/c3ccc(OCC(=O)O)c(OC)c3)S2)cc1 | / | 7.1µM | . | 45µM | 28µM
CCOC(=O)c1c(NC(=O)CSc2ccccc2C(=O)O)sc(C)c1C | . | 50.1µM | . | . | .
CCn1c(=O)[nH]c(=O)c2c(N)c(C(=O)c3ccccc3OC)sc21 | . | . | . | . | .
COC(=O)C1=C(C(=O)OC)C2(OC1c1ccccc1C)C(=O)c1ccccc1C2=O (configuration not stated) | 14µM | . | . | . | .
CC(C)(C)N=Cc1c(O)ccc2oc3c(c12)CCCC3 | . | . | . | . | ?
Cc1ccc(C)c(OCCC(=O)OCC(=O)Nc2ccc(N3CCOCC3)cc2)c1 | ? | . | / | . | .
c1ccc(-n2cnnc2SCc2cn3ccccc3n2)cc1 | 50.1µM | . | . | . | .
COCCN(C(=O)COC(=O)CCc1ccccc1OC)c1c(N)n(Cc2ccccc2)c(=O)[nH]c1=O | 12.6µM | . | / | . | .
CSc1ccc(CN(C)C(=O)C(c2ccccc2)c2ccccc2)cc1 | . | . | . | . | .
COc1ccccc1N1CCN(c2c(CN3CCCC3)c(=O)oc3ccccc23)CC1 | . | . | / | . | .
Cc1sc(NC(=O)COc2ccc(C(C)(C)C)cc2)c(C(=O)OC(C)C)c1C | . | . | / | . | .
COc1ccccc1-n1ccnc1SCC(=O)NC1CCCC1 | . | . | . | . | .
COc1ccccc1-c1cncnc1NCc1cnc(C)cn1 | .[0.501 µM] | / | 79µM | / | /
SMILES | G9a inh | BAZ2B block | Sfp inh | HP1b chromo inh | JMJD2A Tudor
N#C/C(=C\C1CC2C=CC1C2)c1nc2ccccc2[nH]1 (configuration not stated) | . | . | . | . | .
COc1ccc(Nc2nc(-c3ccccc3)c3cc(Br)ccc3n2)cc1 | 13µM | ? | / | . | ?
c1ccc(C2CN3CCSC3=N2)cc1 (configuration not stated) | . | . | . | . | .
COc1ccccc1-c1ccc(/C=C2/C=C(C)OC2=O)o1 | 16µM | ? | ? | . | ?
CC(C)C[C@H](N)c1nnc(SCc2ccc(Cl)cc2)o1 | .[12.7 µM] | . | ? | . | .
O=S(=O)(c1ccccc1)N1CCN(Cc2cccc(Br)c2)CC1 | / | / | / | ? | 28µM
CC(C(=O)Nc1ccc(O)cc1C(=O)O)N1C(=O)/C(=C\c2cccs2)SC1=S (configuration not stated) | 7.9µM | 50µM | 22µM | ? | 45µM
O=C1N=C(N2CCCC2)S/C1=C\c1ccccc1 | . | . | . | . | 56.2µM
CCn1c2ccccc2c2cc(N)ccc21 | 5.6µM | . | . | ? | ?
O=C(CCS(=O)(=O)c1ccc(Br)cc1)NCc1ccc(F)cc1 | ? | 39.8µM | . | . | .
CCOC(=O)CN1C(=O)S/C(=C/c2ccc(C)o2)C1=O | 32µM | . | . | . | .
O=C(CCCSc1nc2ccccc2[nH]1)NC1CCCCC1 | . | . | . | . | .
O=C(NCC(c1cccnc1)N1CCc2ccccc2C1)C(=O)Nc1ccccc1 (configuration not stated) | ? | ? | / | . | ?
COc1ccc2[nH]c(C)c(CCNC(=S)Nc3ccccc3OC)c2c1 | 56.2µM | / | . | . | ?
CCCCc1ccc(/C=C(\C#N)C(N)=S)s1 | 35.5µM | 44.7µM | 39.8µM | 25.1µM | 35.5µM
O=C(COC(=O)C1(c2ccccc2F)CCCC1)N1CCNC1=O | . | . | / | . | .
O=C1CN(C(=O)COC(=O)c2ccc(N3CCCCCC3)c([N+](=O)[O-])c2)c2ccccc2N1 | 40µM | ? | . | ? | ?
O=Cc1sc([O-])nc1-[n+]1ccc2ccccc2c1 | . | . | . | . | .
CN(C)CCOc1ccc(-c2c(-c3ccccc3)sc3ccccc23)cc1 | / | / | / | ? | 40µM
CCOC(=O)c1[nH]c2ccc(OC)cc2c1NC(=O)c1ccccc1C(=O)O | 44.7µM | . | ? | . | .
